The antibiotic and cytotoxicity screens of Wong et al. (2023)
Hit rate of the full screen: of about 39,000 compounds, about 3,300 (8.5%) were called active. Only a selection was taken, and actives are over-represented in it overall.

System: HepG2
Test: cytotoxicity call (relative viability < 0.9)
Details: 10 µM

Row | SMILES | cytotoxicity call
1 | O=C(Cn1cnnn1)NC1C(=O)N2C(C(=O)O)=C(CSc3nncs3)CSC12 (stereo not given) | inactive
2 | O=C(C[C@H]1C[C@H]2c3cc(NC(=O)c4ccc5c(c4)OCO5)ccc3O[C@H]2[C@H](CO)O1)NCc1ccc(Oc2ccccc2)cc1 | active
3 | C[C@H](CO)N1C[C@H](C)[C@H](CN(C)C(=O)NC2CCCCC2)Oc2c(NC(=O)Nc3ccc(C(F)(F)F)cc3)cccc2C1=O | active
4 | CCN(CC)CCNc1ccc(CO)c2sc3ccccc3c(=O)c12 | active
5 | C[C@@H]1CN([C@H](C)CO)C(=O)c2cc(NC(=O)Nc3ccc(C(F)(F)F)cc3)ccc2O[C@@H](C)CCCCO[C@@H]1CN(C)S(=O)(=O)c1ccc(F)cc1 | inactive
6 | COC1C=COC2(C)Oc3c(C)c(O)c4c(O)c(c(C=NN5CCN(C)CC5)c(O)c4c3C2=O)NC(=O)C(C)=CC=CC(C)C(O)C(C)C(O)C(C)C(OC(C)=O)C1C (stereo not given) | inactive
7 | O=c1ccc2cc3ccoc3cc2o1 | inactive
8 | C[C@H]1CCCCO[C@H](CN(C)C(=O)Nc2cccc3ccccc23)[C@@H](C)CN([C@@H](C)CO)C(=O)c2cc(NC(=O)Cc3ccccc3)ccc2O1 | inactive
9 | C[C@@H](CO)N1C(=O)[C@@H]2[C@H]3C(=O)OCCC=C[C@H]3O[C@]23C=CCN(Cn2nnc4ccccc42)C(=O)[C@@H]13 | inactive
10 | C[C@H](CO)N1C[C@H](C)[C@@H](CN(C)S(=O)(=O)c2ccc(Cl)cc2)Oc2ccc(NS(C)(=O)=O)cc2C1=O | inactive
11 | COc1ccc(NC(=O)Nc2ccc3c(c2)C(=O)N([C@H](C)CO)C[C@H](C)[C@H](CN(C)Cc2ccc4c(c2)OCO4)OCCCC[C@H](C)O3)cc1 | active
12 | C[C@@H]1CCCCO[C@H](CN(C)CC2CCCCC2)[C@H](C)CN([C@@H](C)CO)C(=O)c2cc(NC(=O)Nc3ccc(F)cc3)ccc2O1 | active
13 | C[C@H](CO)N1C[C@H](C)[C@H](CN(C)S(=O)(=O)c2ccccc2)Oc2c(NS(C)(=O)=O)cccc2C1=O | inactive
14 | COc1ccc(NC(=O)Nc2ccc3c(c2)C(=O)N([C@@H](C)CO)C[C@H](C)[C@H](CN(C)CC2CCCCC2)OCCCC[C@H](C)O3)cc1 | active
15 | CCCNC(=O)N1C[C@@H](C)[C@@H](OC)CN(C)C(=O)c2cc(NS(=O)(=O)CC(F)(F)F)ccc2OC[C@H]1C | inactive
16 | C[C@@H]1CN([C@@H](C)CO)C(=O)Cc2cc(NS(C)(=O)=O)ccc2O[C@H]1CN(C)C(=O)Nc1ccc(F)cc1 | inactive
17 | COC(=O)CCCCCCC(=O)Nc1ccc(NC(=O)CCCC[P+](c2ccccc2)(c2ccccc2)c2ccccc2)cc1 | inactive
18 | C[C@H](CO)N1C[C@H](C)[C@H](CN(C)Cc2ccc(-c3ccccc3)cc2)Oc2ccc(NC(=O)Cc3cn(C)c4ccccc34)cc2CC1=O | inactive
19 | COc1cc(C=O)ccc1O | active
20 | Cc1ccc(S(=O)(=O)N(C)C[C@@H]2Oc3c(NC(=O)c4cc(C)nn4C)cccc3C(=O)N([C@@H](C)CO)C[C@@H]2C)cc1 | inactive
21 | C[C@@H]1CN([C@@H](C)CO)C(=O)c2cc(NC(=O)Nc3ccccc3)ccc2O[C@@H](C)CCCCO[C@H]1CN(C)CC1CCCCC1 | inactive
22 | C[C@H](CO)N1C[C@H](C)[C@H](CN(C)Cc2cccc(C(F)(F)F)c2)Oc2ncc(-c3ccccc3)cc2C1=O | inactive
23 | Cc1noc(C)c1NC(=O)N(C)C[C@H]1OCCCC[C@@H](C)Oc2ccc(NC(=O)Cc3ccccc3)cc2C(=O)N([C@H](C)CO)C[C@@H]1C | inactive
24 | COc1ccc(S(=O)(=O)N(C)C[C@@H]2Oc3ccc(NC(=O)Cn4cnnn4)cc3CC(=O)N([C@H](C)CO)C[C@H]2C)cc1 | inactive
25 | Cc1ccc(S(=O)(=O)N2C[C@H](O)COC[C@@H]3O[C@H](CC(=O)N[C@@H]4CCN(Cc5ccccc5)C4)CC[C@H]32)cc1 | inactive

Row | SMILES | cytotoxicity call
26 | C[C@@H]1CN([C@@H](C)CO)C(=O)c2cccc(NC(=O)c3ccc(-c4nccs4)cc3)c2O[C@H]1CN(C)C(=O)Nc1ccccc1 | inactive
27 | CC(C)NC(=O)Nc1ccc2c(c1)CC(=O)N([C@H](C)CO)C[C@H](C)[C@H](CN(C)Cc1ccc(-c3ccccc3)cc1)O2 | inactive
28 | C[C@@H]1CN([C@H](C)CO)C(=O)Cc2cc(NC(=O)NC3CCCCC3)ccc2O[C@@H]1CN(C)Cc1ccc(Cl)c(Cl)c1 | active
29 | C[C@@H]1CN([C@@H](C)CO)C(=O)c2cc(NC(=O)c3ccccc3)ccc2O[C@@H](C)CCCCO[C@H]1CN(C)Cc1ccncc1 | inactive
30 | C[N+](C)(C)[C@@H]1[C@H]2OC[C@H](O)[C@H]2O[C@@H]1O | inactive
31 | C[C@H](CO)N1C[C@H](C)[C@@H](CN(C)C(=O)Nc2ccc(-c3ccccc3)cc2)OCc2ccccc2-c2c(n(C)c3ccccc23)C1=O | inactive
32 | C[C@@H]1CN([C@@H](C)CO)C(=O)c2cc(NC(=O)CCC(F)(F)F)ccc2O[C@H]1CN(C)Cc1ccc(Oc2ccccc2)cc1 | inactive
33 | Cc1noc(C)c1NC(=O)Nc1ccc2c(c1)C(=O)N([C@@H](C)CO)C[C@H](C)[C@@H](CN(C)C(=O)Nc1ccc(F)cc1)OCCCC[C@@H](C)O2 | inactive
34 | C[C@@H]1CN([C@H](C)CO)C(=O)Cc2cc(NC(=O)Cn3cnnn3)ccc2O[C@@H]1CN(C)Cc1ccc(C(=O)Nc2ccccc2N)cc1 | inactive
35 | COc1ccc(S(=O)(=O)N(C)C[C@@H]2Oc3ccc(NC(=O)Cc4ccccc4)cc3CC(=O)N([C@H](C)CO)C[C@H]2C)cc1 | inactive
36 | C[C@@H]1CCCCO[C@@H](CN(C)C(=O)c2ccncc2)[C@@H](C)CN([C@@H](C)CO)C(=O)c2cc(NC(=O)C3CCCCC3)ccc2O1 | inactive
37 | Cc1noc(C)c1NC(=O)N(C)C[C@H]1OCCCC[C@H](C)Oc2ccc(NC(=O)NC3CCCCC3)cc2C(=O)N([C@@H](C)CO)C[C@@H]1C | inactive
38 | COc1ccc(NC(=O)Nc2cccc3c2O[C@@H](CN(C)Cc2ccc(Cl)c(Cl)c2)[C@@H](C)CN([C@H](C)CO)C3=O)cc1 | active
39 | C[C@@H]1CN([C@H](C)CO)C(=O)c2cc(NC(=O)CCC(F)(F)F)ccc2O[C@H]1CN(C)Cc1ccc(-c2ccccc2)cc1 | active
40 | C[C@H]1CN([C@@H](C)CO)S(=O)(=O)c2ccc(Br)cc2O[C@@H]1CN(C)C(=O)c1cnccn1 | inactive
41 | CC(C)[C@H]1CC[C@@H](C)C[C@@H]1NC(=O)c1cccc2ccccc12 | inactive
42 | C[C@@H]1CCCCO[C@@H](CN(C)Cc2ccc(Cl)c(Cl)c2)[C@@H](C)CN([C@@H](C)CO)C(=O)c2cc(NC(=O)Nc3ccccc3)ccc2O1 | inactive
43 | C[C@@H]1CN([C@@H](C)CO)C(=O)c2cccc(NC(=O)Nc3ccc(C(F)(F)F)cc3)c2O[C@@H]1CN(C)C(=O)Nc1ccc(C(F)(F)F)cc1 | active
44 | O=C(O)CCCCCCCCCCCC[C@@H]1C=CCC1 | inactive
45 | C[C@H](CO)N1C[C@H](C)[C@H](CN(C)C(=O)Nc2cccc3ccccc23)OCCCC[C@H](C)Oc2ccc(NC(=O)NC3CCCCC3)cc2C1=O | active
46 | C[C@H](CO)N1C[C@H](C)[C@@H](CN(C)S(=O)(=O)c2cn(C)cn2)OCCCC[C@H](C)Oc2ccc(NC(=O)CCCN(C)C)cc2C1=O | inactive
47 | C[C@H](CO)N1C[C@H](C)[C@H](CN(C)CC2CCCCC2)Oc2c(NC(=O)Nc3ccc(F)cc3)cccc2C1=O | inactive
48 | C[C@H](CO)N1C[C@H](C)[C@H](CN(C)Cc2ccc(Oc3ccccc3)cc2)Oc2ccc(NC(=O)CCC(F)(F)F)cc2C1=O | inactive
49 | C#CC1(O)CCC2C3CCc4cc(OC5CCCC5)ccc4C3CCC21C (stereo not given) | inactive
50 | C[C@@H](Oc1ccccc1)c1ccn[nH]1 | inactive
